Test results published in PubChem BioAssay (Tox21).
Results filed as inconclusive are left out. Activity calls are given as the source filed them. Unless noted, the call rests on the fitted dose curve.

What was measured:
[1] = Nuclear factor erythroid 2-related factor 2/antioxidant responsive element (Nrf2/ARE) small molecule agonists: qHTS cell viability counter screen in human keratinocytes (AID 1919968; active means well fitted curve in the direction sought with a large enough effect in the repeat runs; an effect the other way counts as inactive or inconclusive; further: nearly all actives have a fitted effect of over 55% in size; further: potency means the concentration at half of the fitted maximal effect)
Outline: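 Parallel cytotoxicity read: KeratinoSens HaCaT cells, compound treatment 23 h, viability by CellTiter-Fluor fluorescence 1 h post-reagent.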

[2] = Nuclear factor erythroid 2-related factor 2/antioxidant responsive element (Nrf2/ARE) small molecule agonists: luciferase reporter gene qHTS assay in human keratinocytes (AID 1919969); further: nearly all actives have a fitted effect of over 35% in size; further: potency means the concentration at half of the fitted maximal effect
[3] = target: Gonadotropin-releasing hormone receptor (Homo sapiens) (UniProt P30968); experiment: Human gonadotropin-releasing hormone receptor (GnRHR) small molecule agonists, calcium flux assay in GnRHR-HEK293 cells (AID 1920063); further: nearly all actives have a fitted effect of over 35% in size
Sequence of Gonadotropin-releasing hormone receptor (Homo sapiens) (P30968 whole entry, looked up): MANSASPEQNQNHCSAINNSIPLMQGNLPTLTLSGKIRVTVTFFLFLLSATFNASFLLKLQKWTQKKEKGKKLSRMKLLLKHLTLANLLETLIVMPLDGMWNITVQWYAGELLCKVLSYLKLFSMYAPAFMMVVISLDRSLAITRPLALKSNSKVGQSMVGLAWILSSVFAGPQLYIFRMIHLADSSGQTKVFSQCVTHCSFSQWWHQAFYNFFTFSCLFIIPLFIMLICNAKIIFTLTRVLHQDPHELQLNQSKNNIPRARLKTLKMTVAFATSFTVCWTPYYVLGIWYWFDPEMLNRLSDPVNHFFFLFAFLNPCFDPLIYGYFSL
Outline: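 Calcium flux, agonist mode, human GnRHR stably integrated in HEK293; dye 1 h at 37 C before compound; Ex/Em=480/540 kinetic read, 3 min; 15 concentrations, triplicate.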

[4] = target: KiSS-1 receptor (Homo sapiens) (UniProt Q969F8); experiment: Human kisspeptin (KISS1R) small molecule agonists, calcium flux assay in KISS1R-HEK293 cells (AID 1920064; active means well fitted curve in the direction sought with a large enough effect in the repeat runs; an effect the other way counts as inactive or inconclusive)
Sequence of KiSS-1 receptor (Homo sapiens) (Q969F8 whole entry, looked up): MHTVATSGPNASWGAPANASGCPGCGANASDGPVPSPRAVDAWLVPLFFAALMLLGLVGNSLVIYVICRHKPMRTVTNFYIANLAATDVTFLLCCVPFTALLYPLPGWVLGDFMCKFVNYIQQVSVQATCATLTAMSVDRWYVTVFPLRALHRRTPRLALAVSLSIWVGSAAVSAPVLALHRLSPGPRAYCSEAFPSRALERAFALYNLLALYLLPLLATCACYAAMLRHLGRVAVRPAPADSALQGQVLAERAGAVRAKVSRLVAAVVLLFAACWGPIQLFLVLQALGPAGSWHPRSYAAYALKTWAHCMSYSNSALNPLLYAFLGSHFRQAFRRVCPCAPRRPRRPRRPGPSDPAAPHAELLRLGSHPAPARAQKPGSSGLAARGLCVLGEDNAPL
Outline: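 Triplicate 15-concentration series were applied to dye-loaded human KISS1R HEK293 cells, and agonist-evoked calcium fluorescence was captured for 3 min.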

[5] = G protein-coupled receptor (GPCR) small molecule agonists, calcium flux assay: HEK293 wild type cell line counter screen (AID 1920065)
Outline: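 Non-specific calcium responders were flagged by adding DMSO-dissolved compounds to dye-loaded cells and reading 480/540 nm fluorescence each second for 3 min; ATP served as positive control.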

[6] = p53 small molecule agonists, cell-based qHTS assay with human liver microsomes (AID 1963577);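 further: p53 response element beta-lactamase reporter cells with liver microsomes plus NADPH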
Outline: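 p53RE-bla cells; 5 h settle, 37 C/5% CO2; cpd + HLM 0.5 mg/mL + NADPH 0.5 mg/mL (final); 16 h 37 C; LiveBLAzer 2 h RT dark; fluorescence readout.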

[7] = p53 small molecule agonists, cell-based qHTS assay with rat liver microsomes (AID 1963578)
Outline: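 Rat liver microsome activation: microsomes 0.5 mg/mL, NADPH 0.5 mg/mL final; p53RE-bla cells, 16 h 37 C; LiveBLAzer readout, 2 h RT dark.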

[8] = p53 small molecule agonists, cell-based qHTS assay with human liver microsomes: qHTS cell viability counter screen (AID 1963579); further: nearly all actives have a fitted effect of over 45% in size
Outline: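 Luminescent CellTiter-Glo read-out, 30 min at room temperature, gauged cytotoxicity in p53RE-bla cells exposed 16 h at 37 C to DMSO-dissolved compounds with metabolic activation by human liver microsomes and NADPH, each 0.5 mg/mL final.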

[9] = p53 small molecule agonists, cell-based qHTS assay with rat liver microsomes: qHTS cell viability counter screen (AID 1963580); further: nearly all actives have a fitted effect of over 45% in size
Outline: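 Cytotoxicity counter screen: intracellular ATP measured by CellTiter-Glo luminescence in the same wells as the beta-lactamase reporter read, on HCT-116 p53RE-bla cells exposed 16 h at 37 C to compounds with rat liver microsomes and NADPH, each 0.5 mg/mL final.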

[10] = p53 small molecule agonists, cell-based qHTS assay: qHTS cell viability counter screen (AID 1963581); further: nearly all actives have a fitted effect of over 45% in size; further: potency means the concentration at half of the fitted maximal effect
Outline: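 Multiplexed with the reporter read, a CellTiter-Glo step (30 min, room temperature) gauges ATP-based viability of HCT-116 p53RE-bla cells after 16 h compound incubation at 37 C.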

[11] = target: 5-hydroxytryptamine receptor 2A (Homo sapiens) (UniProt P28223); experiment: 5-hydroxytryptamine receptor 2A (HTR2A) small molecule antagonists, cell-based qHTS assay (AID 1963586); further: nearly all actives have a fitted effect of over 45% in size
Sequence of 5-hydroxytryptamine receptor 2A (Homo sapiens) (P28223 whole entry, looked up): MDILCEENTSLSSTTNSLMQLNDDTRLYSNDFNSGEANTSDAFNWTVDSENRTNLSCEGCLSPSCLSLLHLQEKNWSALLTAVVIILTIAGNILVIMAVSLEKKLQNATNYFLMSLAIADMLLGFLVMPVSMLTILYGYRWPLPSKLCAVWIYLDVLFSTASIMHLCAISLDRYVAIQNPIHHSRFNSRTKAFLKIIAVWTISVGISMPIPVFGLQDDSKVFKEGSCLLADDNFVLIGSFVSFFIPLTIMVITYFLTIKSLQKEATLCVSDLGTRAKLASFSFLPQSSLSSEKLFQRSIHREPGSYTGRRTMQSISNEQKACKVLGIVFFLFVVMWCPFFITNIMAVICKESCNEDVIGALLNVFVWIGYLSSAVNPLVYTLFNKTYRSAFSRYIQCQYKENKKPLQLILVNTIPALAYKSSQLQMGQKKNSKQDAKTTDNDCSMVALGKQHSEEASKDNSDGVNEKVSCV
Outline: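 CHO cells stably expressing human HTR2A were plated for 18 h at 37 C, then loaded with calcium dye for 1 h. Compounds were preincubated 5 min at room temperature before DOI (4 nM solution) was added. Kinetic fluorescence was read for 3 min.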

[12] = target: Muscarinic acetylcholine receptor M1 (Homo sapiens) (UniProt P11229); experiment: Cholinergic receptor muscarinic 1 (CHRM1) small molecule antagonists, cell-based qHTS assay (AID 1963588); further: nearly all actives have a fitted effect of over 40% in size
Sequence of Muscarinic acetylcholine receptor M1 (Homo sapiens) (P11229 whole entry, looked up): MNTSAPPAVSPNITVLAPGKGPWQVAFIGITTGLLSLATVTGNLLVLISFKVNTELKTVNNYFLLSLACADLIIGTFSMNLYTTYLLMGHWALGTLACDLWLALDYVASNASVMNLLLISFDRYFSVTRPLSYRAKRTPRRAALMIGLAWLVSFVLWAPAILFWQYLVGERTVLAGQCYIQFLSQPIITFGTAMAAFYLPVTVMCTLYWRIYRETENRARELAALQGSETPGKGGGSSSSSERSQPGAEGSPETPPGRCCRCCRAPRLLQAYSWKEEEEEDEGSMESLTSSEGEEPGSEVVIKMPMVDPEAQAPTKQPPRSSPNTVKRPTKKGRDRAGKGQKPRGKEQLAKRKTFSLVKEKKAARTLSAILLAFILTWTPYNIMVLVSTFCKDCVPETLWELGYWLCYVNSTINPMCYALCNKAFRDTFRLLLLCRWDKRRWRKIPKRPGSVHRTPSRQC
Outline: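 Compounds were tested at 15 concentrations in three independent runs. Dye-loaded CHRM1-CHO cells were exposed 5 min at room temperature before stimulation by acetylcholine added at 50nM. Intracellular calcium was read kinetically on FDSS for 3 min.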

[13] = target: Muscarinic acetylcholine receptor M1 (Homo sapiens) (UniProt P11229); experiment: Cholinergic receptor muscarinic 1 (CHRM1) small molecule agonists, cell-based qHTS assay (AID 1963589); further: nearly all actives have a fitted effect of over 35% in size
Outline: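 qHTS, 15-point titration, 3 independent runs: compounds pin-transferred onto dye-loaded CHRM1-CHO cells (human M1), calcium fluorescence followed every second to detect agonism.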

[14] = cAMP Responsive Elements (CRE) small molecule agonists, cell-based qHTS assay (AID 1963590)
Outline: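 Quantitative HTS for CRE agonists: HEK 293T CRE-bla cells, overnight plating, 3 h compound incubation at 37 C/5% CO2, then 2 h room-temperature LiveBLAzer B/G FRET substrate loading.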

[15] = target: Beta-2 adrenergic receptor (Homo sapiens) (UniProt P07550); experiment: Adrenergic beta2 receptor (ADRB2) small molecule antagonists, cell-based qHTS assay (AID 1963592); further: nearly all actives have a fitted effect of over 50% in size; further: potency means the concentration at half of the fitted maximal effect; on activity change, negative = inhibition: series mostly up to about 92 µM
Sequence of Beta-2 adrenergic receptor (Homo sapiens) (P07550 whole entry, looked up): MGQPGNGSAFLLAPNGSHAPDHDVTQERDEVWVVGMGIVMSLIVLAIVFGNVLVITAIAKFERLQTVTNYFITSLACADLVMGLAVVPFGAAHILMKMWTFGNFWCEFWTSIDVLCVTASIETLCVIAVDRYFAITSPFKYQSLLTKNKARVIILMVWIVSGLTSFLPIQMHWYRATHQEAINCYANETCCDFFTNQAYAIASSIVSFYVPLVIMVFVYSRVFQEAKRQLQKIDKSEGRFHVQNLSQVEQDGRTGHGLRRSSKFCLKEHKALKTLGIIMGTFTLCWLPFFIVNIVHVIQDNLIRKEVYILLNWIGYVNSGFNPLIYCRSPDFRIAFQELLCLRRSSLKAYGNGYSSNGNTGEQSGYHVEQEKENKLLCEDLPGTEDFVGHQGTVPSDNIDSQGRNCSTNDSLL
Outline: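 Assay format: CHO-ADRB2 cells, 18-20hr seeding at 37C/5% CO2, then compound plus 1nM isoproterenol agonist mix for 0.5hr RT. Homogeneous time-resolved fluorescence cAMP detection after 1hr, expressed as 665/615 nm ratio.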

[16] = target: D(2) dopamine receptor (Homo sapiens) (UniProt P14416); experiment: Dopamine D2 receptor (DRD2) small molecule agonists, cell-based qHTS assay (AID 1963594); further: nearly all actives have a fitted effect of over 35% in size
Sequence of D(2) dopamine receptor (Homo sapiens) (P14416 whole entry, looked up): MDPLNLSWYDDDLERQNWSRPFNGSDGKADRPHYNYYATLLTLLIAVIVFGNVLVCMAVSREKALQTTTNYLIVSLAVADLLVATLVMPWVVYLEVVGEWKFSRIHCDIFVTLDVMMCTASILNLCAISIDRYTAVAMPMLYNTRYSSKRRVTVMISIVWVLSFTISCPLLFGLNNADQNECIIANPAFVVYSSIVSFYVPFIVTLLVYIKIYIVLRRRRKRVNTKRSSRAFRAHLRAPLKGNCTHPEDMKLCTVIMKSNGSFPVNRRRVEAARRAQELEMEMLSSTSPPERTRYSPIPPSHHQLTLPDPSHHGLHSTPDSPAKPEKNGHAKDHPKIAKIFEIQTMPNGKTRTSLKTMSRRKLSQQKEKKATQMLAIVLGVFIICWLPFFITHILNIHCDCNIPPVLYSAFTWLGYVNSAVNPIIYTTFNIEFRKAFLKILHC
Outline: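 HEK293 cells stably expressing human DRD2, pre-treated with PDE inhibitor Ro20-1724 (0.1 mM final) and compound 10 min at room temperature, then stimulated with NKH477 (200nM […]) for 30 min. cAMP read by HTRF (665/620 nm).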

[17] = target: D(2) dopamine receptor (Homo sapiens) (UniProt P14416); experiment: Dopamine D2 receptor (DRD2) small molecule antagonists, cell-based qHTS assay (AID 1963595; active means well fitted inhibition curve with a large enough effect in the signal ratio in the repeat runs, with a control signal flat; the % refers to the signal ratio; further: potency means the concentration at half of the fitted maximal effect)
Outline: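 Antagonist mode in DRD2-HEK293 cells: after compound addition with 0.1 mM Ro20-1724, cells received quinpirole (12 nM) and NKH477 (200 nM) for 30 min at room temperature; HTRF cAMP read after 1 h detection.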

[18] = target: 5-hydroxytryptamine receptor 2A (Homo sapiens) (UniProt P28223); experiment: 5-hydroxytryptamine receptor 2A (HTR2A) small molecule agonists, cell-based qHTS assay (AID 1963587); further: nearly all actives have a fitted effect of over 30% in size
Outline: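 CHO cells stably expressing human HTR2A, plated 18 h, loaded with calcium dye 1 h at 37 C. Agonist mode: compounds added and intracellular calcium fluorescence recorded kinetically for 2 min at 1 sec intervals.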

[19] = cAMP Responsive Elements (CRE) small molecule antagonists, cell-based qHTS assay (AID 1963591; active means well fitted inhibition curve with a large enough effect in the signal ratio in the repeat runs, not every such curve was filed as active; the % refers to the signal ratio; further: potency means the concentration at half of the fitted maximal effect)
Outline: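 Fluorescence intensity from cleaved LiveBLAzer B/G substrate (2 h, room temperature) quantified CRE-bla activity in HEK 293T cells exposed 3 h to compound with 0.25 uM final NKH477.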

[20] = p53 small molecule agonists, cell-based qHTS assay (AID 1963582; active means well fitted activation curve with a large enough effect in the signal ratio in the repeat runs, not every such curve was filed as active; the % refers to the signal ratio)
Outline: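 Beta-lactamase reporter cells (p53RE-bla) treated with compounds for 16 h at 37 C; FRET substrate, 2 h, room temperature; fluorescence intensity.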
On the % scale 0 is the no-effect control and ±100 the full control effect.

CC1(C)S[C@@H]2[C@H](N=CN3CCCCCC3)C(=O)N2[C@H]1C(=O)O
inactive: Potency [1] | Potency [2] | Potency [3] | outcome [4] | outcome [5] | Potency [6] | Potency [7] | Potency [8] | Potency [9] | Potency [10] | Potency [11] | Potency [12] | Potency [13] | Potency [14] | Potency [15] | Potency [16] | Potency [17]

C/C(=C\C(C)CC(C)CC(C)C)C1CC(=O)OC1=O (configuration not stated)
inactive: Potency [1] | Potency [2] | Potency [3] | outcome [4] | outcome [5] | Potency [6] | Potency [7] | Potency [8] | Potency [9] | Potency [10] | Potency [11] | Potency [18] | Potency [12] | Potency [15] | Potency [16] | Potency [17]

c1ccc2c(CC3=NCCN3)cccc2c1
inactive: Potency [1] | Potency [2] | Potency [3] | outcome [4] | outcome [5] | Potency [6] | Potency [7] | Potency [8] | Potency [9] | Potency [10] | Potency [18] | Potency [12] | Potency [13] | Potency [14] | Potency [19] | Potency [15] | Potency [16] | Potency [17]

Nc1ccc(S(=O)(=O)NCc2ccccc2)cc1
inactive: Potency [1] | Potency [2] | Potency [3] | outcome [4] | outcome [5] | Potency [6] | Potency [7] | Potency [8] | Potency [9] | Potency [10] | Potency [18] | Potency [12] | Potency [13] | Potency [14] | Potency [19] | Potency [15] | Potency [16]

CNc1c2c(nn1C)CCCC2
inactive: Potency [1] | Potency [2] | Potency [3] | outcome [4] | outcome [5] | Potency [6] | Potency [7] | Potency [8] | Potency [9] | Potency [10] | Potency [11] | Potency [18] | Potency [13] | Potency [14] | Potency [15] | Potency [16] | Potency [17]

CCCCCOC(=O)CCC
inactive: Potency [1] | Potency [2] | Potency [3] | outcome [4] | outcome [5] | Potency [6] | Potency [7] | Potency [8] | Potency [9] | Potency [10] | Potency [11] | Potency [18] | Potency [12] | Potency [14] | Potency [19] | Potency [15] | Potency [16] | Potency [17]

O=c1[nH]cnc2ccccc12
active: Potency [2] 0.0631 µM
inactive: Potency [1] | Potency [3] | outcome [4] | outcome [5] | Potency [6] | Potency [7] | Potency [8] | Potency [9] | Potency [10] | Potency [11] | Potency [18] | Potency [13] | Potency [14] | Potency [15] | Potency [16]

CCN(C(=O)c1cc(C)cc(OC[C@H](C)Nc2ccncc2)c1)C(C)C
active: Potency [19] 21.4 µM
inactive: Potency [1] | Potency [2] | Potency [3] | outcome [4] | outcome [5] | Potency [6] | Potency [7] | Potency [8] | Potency [9] | Potency [10] | Potency [18] | Potency [12] | Potency [13] | Potency [15] | Potency [16] | Potency [17]

CCOC(=O)C(=O)c1csc(NC=O)n1
inactive: Potency [1] | Potency [2] | Potency [3] | outcome [4] | outcome [5] | Potency [6] | Potency [7] | Potency [8] | Potency [9] | Potency [20] | Potency [11] | Potency [18] | Potency [12] | Potency [13] | Potency [14] | Potency [19] | Potency [15] | Potency [16] | Potency [17]

CCOC(=O)CC(CC(=O)OCC)(OC(C)=O)C(=O)OCC
inactive: Potency [1] | Potency [2] | Potency [3] | outcome [4] | outcome [5] | Potency [6] | Potency [7] | Potency [8] | Potency [9] | Potency [20] | Potency [11] | Potency [18] | Potency [12] | Potency [13] | Potency [14] | Potency [19] | Potency [15] | Potency [16] | Potency [17]

COc1ccc2c(c1)c(CC(=O)OCC(=O)O)c(C)n2C(=O)c1ccc(Cl)cc1
inactive: Potency [1] | Potency [2] | Potency [3] | outcome [4] | outcome [5] | Potency [6] | Potency [7] | Potency [8] | Potency [9] | Potency [10] | Potency [15] | Potency [16] | Potency [17]

CCCCCCCCCCCCCCCCOS(=O)(=O)O
inactive: Potency [1] | Potency [2] | Potency [3] | outcome [4] | outcome [5] | Potency [6] | Potency [7] | Potency [8] | Potency [9] | Potency [10] | Potency [12] | Potency [13] | Potency [14] | Potency [19] | Potency [15] | Potency [16] | Potency [17]

OC1(c2ccc(Cl)c(C(F)(F)F)c2)CCN(CCCC(c2ccc(F)cc2)c2ccc(F)cc2)CC1
active: Potency [1] 6.68 µM | Potency [10] 11.2 µM | Potency [15] 26.6 µM | Potency [17] 0.119 µM
inactive: Potency [2] | Potency [3] | outcome [4] | outcome [5] | Potency [6] | Potency [7] | Potency [8] | Potency [9] | Potency [18] | Potency [13] | Potency [16]

COc1ccc([C@@H]2Sc3ccccc3N(CCN(C)C)C(=O)[C@@H]2OC(C)=O)cc1
inactive: Potency [1] | Potency [2] | Potency [3] | outcome [4] | outcome [5] | Potency [6] | Potency [7] | Potency [8] | Potency [9] | Potency [10] | Potency [14] | Potency [15] | Potency [16] | Potency [17]

CCn1cc(C(=O)O)c(=O)c2cnc(N3CCCC3)nc21
inactive: activity change, negative = cytotoxicity [1] -0.789% [at 8.39 µM] | activity, positive = activation [2] 0.384% [at 8.39 µM] | activity change [3] -1.43% [at 5.22 µM, hits give high values] | activation [4] 2.91% [at 6.97 µM] | activation [5] 0.533% [at 5.23 µM] | activation [6] 10.8% [at 5.99 µM] | activation [7] -0.037% [at 5.99 µM] | activity change, negative = cytotoxicity [8] 17.3% [at 5.99 µM] | activity change, negative = cytotoxicity [9] -0.816% [at 5.99 µM] | activity change, negative = cytotoxicity [10] -0.227% [at 5.99 µM] | activation [14] -3.86% [at 8.39 µM] | activity change, negative = inhibition [15] -0.194% [at 8.39 µM] | activation [16] 1.32% [at 8.39 µM] | activity change, negative = inhibition [17] 2.86% [at 8.38 µM]
